Laboratory results reported in PubChem BioAssay (NCATS).
Records with an inconclusive call do not appear. Activity calls are given as the source filed them. Calls come from the whole dose curve; as a rule, active = well fitted curve in the direction sought with a large enough effect; inconclusive = small, poorly fitted or top-dose-only effect, or another doubt; inactive = no such curve, though single readings can be large; an effect the other way counts as inactive or inconclusive.

Legend:
[1] = molecular target: Rap guanine nucleotide exchange factor 3 (Homo sapiens) (UniProt O95398); assay: Confirmatory qHTS for antagonist of cAMP-regulated guanine nucleotide exchange factor 3 (EPAC1) (AID 1645880); settings: EPAC1 Rap1B-BODIPY-GDP exchange, fluorescence; activity, negative = inhibition: at 115 µM (top of the series); note: nearly all actives have a fitted effect of over 55% in size; note: potency is the fitted concentration of half-maximal effect;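 for activity, negative = inhibition: plate controls were DMSO only for no effect and full effect of the ATA control for full effect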
Method in brief: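 Released BODIPY-GDP fluoresces less than Rap1-bound BODIPY-GDP; the signal is followed at 480/540 nm at 5-min intervals over 30 min, after 5 min at room temperature. Reactions contain 100 nM EPAC1, 250 nM RAP1B-BODIPY-GDP and 50 uM GDP; results are normalized to ATA and DMSO.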

[2] = molecular target: Rap guanine nucleotide exchange factor 3 (Homo sapiens) (UniProt O95398); assay: Confirmatory qHTS for agonist of cAMP-regulated guanine nucleotide exchange factor 3 (EPAC1) (AID 1645881); note: nearly all actives have a fitted effect of over 75% in size; note: potency is the fitted concentration of half-maximal effect;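 for activation: EPAC1 catalysed release of BODIPY-GDP from Rap1B seen as fluorescence loss; 100% = effect of cAMP agonist control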
[3] = molecular target: Rap guanine nucleotide exchange factor 4 (Homo sapiens) (UniProt Q8WZA2); assay: Confirmatory qHTS for agonist of cAMP-regulated guanine nucleotide exchange factor 4 (EPAC2) (AID 1645884);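 note: nucleotide exchange releases bodipy-GDP from Rap1 and this lowers its fluorescence; nearly all actives have a fitted effect of over 65% in size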; note: potency is the fitted concentration of half-maximal effect; for activation: % is set by controls: 0 for no effect and ±100 for the full control effect
[4] = molecular target: Rap guanine nucleotide exchange factor 4 (Homo sapiens) (UniProt Q8WZA2); assay: Confirmatory qHTS for antagonist of cAMP-regulated guanine nucleotide exchange factor 4 (EPAC2) (AID 1645885); note: nearly all actives have a fitted effect of over 25% in size; note: potency is the fitted concentration of half-maximal effect; for activity change, negative = inhibition: % is set by controls: 0 for no effect and ±100 for the full control effect
[5] = molecular target: Rap guanine nucleotide exchange factor 3 (Homo sapiens) (UniProt O95398); assay: Counterscreen qHTS for antagonist of cAMP-regulated guanine nucleotide exchange factor 3 (EPAC1) (AID 1645888); note: % of control where 0% means no effect
Method in brief: (§1)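 Rap1B–BODIPY-GDP (250 nM) with 50 uM GDP; compounds pin-transferred to 9.74 nM–152 uM final (activator) or from 7.32 nM upwards (inhibitor). Fluorescence Ex/Em 480/540 nm read at 5 and 30 min, then after adding cAMP or buffer, at room temperature.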

[6] = molecular target: Rap guanine nucleotide exchange factor 3 (Homo sapiens) (UniProt O95398); assay: Counterscreen qHTS for agonist of cAMP-regulated guanine nucleotide exchange factor 3 (EPAC1) (AID 1645889); note: nearly all actives have a fitted effect of over 40% in size; note: potency is the fitted concentration of half-maximal effect; for activation: % of control where 0% means no effect
Method in brief: as §1

Sequence of Rap guanine nucleotide exchange factor 4 (Homo sapiens) (Q8WZA2 whole entry, looked up): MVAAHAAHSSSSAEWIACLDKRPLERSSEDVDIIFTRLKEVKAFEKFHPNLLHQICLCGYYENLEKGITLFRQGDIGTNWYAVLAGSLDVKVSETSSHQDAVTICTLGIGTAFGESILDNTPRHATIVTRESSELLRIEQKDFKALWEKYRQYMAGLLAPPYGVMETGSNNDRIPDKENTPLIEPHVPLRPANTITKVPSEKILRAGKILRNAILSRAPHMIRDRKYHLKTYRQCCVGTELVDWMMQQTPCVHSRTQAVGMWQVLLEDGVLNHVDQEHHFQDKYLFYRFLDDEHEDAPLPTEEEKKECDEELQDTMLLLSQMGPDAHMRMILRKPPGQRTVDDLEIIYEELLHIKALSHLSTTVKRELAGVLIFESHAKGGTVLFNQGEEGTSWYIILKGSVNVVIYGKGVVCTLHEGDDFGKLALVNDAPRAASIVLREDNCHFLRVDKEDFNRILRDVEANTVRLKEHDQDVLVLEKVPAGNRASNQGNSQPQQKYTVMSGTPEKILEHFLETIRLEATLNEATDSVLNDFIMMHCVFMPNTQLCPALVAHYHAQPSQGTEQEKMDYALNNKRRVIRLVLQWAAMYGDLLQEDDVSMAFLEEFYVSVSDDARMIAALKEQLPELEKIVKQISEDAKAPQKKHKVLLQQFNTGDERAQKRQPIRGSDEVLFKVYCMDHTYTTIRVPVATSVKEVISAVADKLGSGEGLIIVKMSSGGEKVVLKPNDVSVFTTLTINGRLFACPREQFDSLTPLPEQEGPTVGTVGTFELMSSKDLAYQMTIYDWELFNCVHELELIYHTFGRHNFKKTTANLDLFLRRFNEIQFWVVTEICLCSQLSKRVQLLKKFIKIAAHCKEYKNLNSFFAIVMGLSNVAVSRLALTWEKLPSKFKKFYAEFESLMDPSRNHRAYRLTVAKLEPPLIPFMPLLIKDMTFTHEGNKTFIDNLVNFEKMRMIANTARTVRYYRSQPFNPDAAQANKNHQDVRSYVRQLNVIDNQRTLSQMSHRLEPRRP
Sequence of Rap guanine nucleotide exchange factor 3 (Homo sapiens) (O95398 whole entry, looked up): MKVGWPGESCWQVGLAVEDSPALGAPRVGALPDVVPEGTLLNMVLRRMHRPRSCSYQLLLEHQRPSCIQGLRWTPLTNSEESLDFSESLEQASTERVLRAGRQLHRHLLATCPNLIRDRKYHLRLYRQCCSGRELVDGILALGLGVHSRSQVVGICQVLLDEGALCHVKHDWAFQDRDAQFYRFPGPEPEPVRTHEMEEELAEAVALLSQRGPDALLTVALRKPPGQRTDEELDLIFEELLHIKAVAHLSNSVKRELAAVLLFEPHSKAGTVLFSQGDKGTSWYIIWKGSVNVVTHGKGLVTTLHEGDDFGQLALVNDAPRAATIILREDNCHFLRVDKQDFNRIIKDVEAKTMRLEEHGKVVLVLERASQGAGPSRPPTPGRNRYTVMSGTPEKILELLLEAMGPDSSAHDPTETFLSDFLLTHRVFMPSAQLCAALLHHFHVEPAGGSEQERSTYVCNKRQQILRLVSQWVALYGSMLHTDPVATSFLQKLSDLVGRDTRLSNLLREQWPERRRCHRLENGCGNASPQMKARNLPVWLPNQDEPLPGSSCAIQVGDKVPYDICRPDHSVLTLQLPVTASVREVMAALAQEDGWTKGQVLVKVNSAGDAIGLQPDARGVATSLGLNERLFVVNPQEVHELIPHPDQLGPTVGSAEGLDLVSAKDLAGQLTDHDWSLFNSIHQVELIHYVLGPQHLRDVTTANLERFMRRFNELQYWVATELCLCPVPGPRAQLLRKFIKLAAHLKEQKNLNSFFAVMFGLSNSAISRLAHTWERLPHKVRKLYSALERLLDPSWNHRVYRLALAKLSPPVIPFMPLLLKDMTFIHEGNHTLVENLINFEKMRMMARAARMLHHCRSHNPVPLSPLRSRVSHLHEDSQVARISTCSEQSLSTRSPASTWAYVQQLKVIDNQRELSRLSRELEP

CCC/C=C/c1ccc(CN2C(CC(C)C)C(=O)N(Cc3cn(CCC4OCCO4)nn3)CCS2(=O)=O)cc1 (stereo not drawn)
active: Potency [1] 37.9 µM | Potency [4] 23.9 µM
inactive: Potency [2] | Potency [3]

Cc1ccn2c(=O)c(NC(=O)c3ccc(Br)o3)c(C)nc2c1
inactive: Potency [1] | Potency [2] | activation [3] 4.58% [at 17.1 µM, percent relative to cAMP agonist control] | Potency [4] | activity change, negative = inhibition [5] -1.7% [at 30.8 µM] | activation [6] -2.62% [at 30.8 µM]

CCOC(=O)C1(c2ccccc2)SC(C(=O)OCC)(c2ccccc2)S1 (stereo not drawn)
active: Potency [4] 53.6 µM
inactive: Potency [1] | Potency [2] | Potency [3] | Potency [5] | Potency [6]

Cc1nn(C(=O)c2ccco2)c(C)c1Sc1ccccc1
active: Potency [4] 10.7 µM
inactive: Potency [1] | Potency [2] | Potency [3] | Potency [5] | Potency [6]

O=C1/C(=C\c2ccc(Br)cc2)SC(=S)N1NS(=O)(=O)c1ccccc1
active: Potency [1] 11.2 µM
inactive: Potency [2] | activation [3] 10.7% [at 17.1 µM, percent relative to cAMP agonist control]

COC(=O)[C@@H](NC(=O)Nc1ccc2c(c1)OCCO2)C(C)C
inactive: Potency [1] | Potency [2] | Potency [3] | Potency [4] | Potency [5] | Potency [6]

O=C(CSc1n[nH]c(-c2ccccc2)n1)c1ccc(O)c(O)c1
active: Potency [1] 42.6 µM
inactive: Potency [2] | Potency [3] | Potency [4]

Cc1ccc(Cc2cnc(N3C(=N)SC(c4ccccc4)C3=O)s2)cc1 (stereo not drawn)
inactive: Potency [1] | Potency [2] | activation [3] 9.77% [at 17.1 µM, percent relative to cAMP agonist control] | Potency [4] | activity change, negative = inhibition [5] -12.3% [at 30.8 µM] | activation [6] 27.7% [at 30.8 µM]

CN1/C(=C\C=C2/SC(=S)N(CC(=O)O)C2=O)C(C)(C)c2ccccc21
active: Potency [2] 44.7 µM | Potency [3] 7.94 µM | Potency [6] 10 µM
inactive: Potency [1] | Potency [4] | activity change, negative = inhibition [5] 286% [at 30.8 µM]

Cc1c2cn[nH]c(=O)c2c(C)n1-c1ccccc1
inactive: Potency [1] | Potency [2] | Potency [3] | Potency [4] | Potency [5] | Potency [6]

CCC(C)(C)NC(=O)C(c1ccccn1)N(C(=O)c1csnn1)C1CCCCC1 (stereo not drawn)
inactive: Potency [1] | Potency [2] | Potency [3] | Potency [4] | Potency [5] | Potency [6]

COc1cc(C(C)=O)ccc1COc1ccc(C(=O)O)cc1OC
inactive: Potency [1] | Potency [2] | activation [3] 7.71% [at 17.1 µM, percent relative to cAMP agonist control] | Potency [4] | activity change, negative = inhibition [5] -10.4% [at 30.8 µM] | activation [6] -0.313% [at 30.8 µM]

COC(=O)[C@H](CC(C)C)NC(=O)CC[C@H]1O[C@@H](n2ccc(=O)[nH]c2=O)[C@H](O)[C@@H]1O
inactive: Potency [1] | Potency [2] | Potency [3] | Potency [4] | Potency [5] | Potency [6]

COc1ccc(S(=O)(=O)NC(CCSC)C(=O)NC2CCCCC2)cc1 (stereo not drawn)
inactive: Potency [1] | Potency [2] | Potency [3] | Potency [4] | Potency [5]

CCOC(=O)COc1ccc(Br)cc1/C=C/c1[nH]c(=O)[nH]c(=O)c1[N+](=O)[O-]
inactive: Potency [2] | Potency [3] | Potency [4] | Potency [5]
active: Potency [1] 7.57 µM

COC(=O)c1cc2ccsc2n1Cc1cccc(F)c1
inactive: Potency [1] | Potency [2] | Potency [3] | Potency [4] | Potency [5] | Potency [6]

O=c1c(-c2ccc(F)cc2)[n+]([O-])c2ccccc2n1OCc1ccccn1
inactive: Potency [1] | Potency [2] | activation [3] -8.77% [at 17.1 µM, percent relative to cAMP agonist control] | Potency [4] | activity change, negative = inhibition [5] 1.53% [at 30.8 µM] | activation [6] 6.02% [at 30.8 µM]

COc1ccc(C)cc1NC(=O)c1ccccc1NS(=O)(=O)c1ccc(Cl)s1
active: Potency [1] 75.7 µM
inactive: Potency [2] | Potency [3] | Potency [4] | Potency [5] | Potency [6]

CC(C)c1nn2c(=O)cc(COC(=O)c3cccc(NC(=O)c4cccs4)c3)nc2s1
inactive: Potency [1] | Potency [2] | Potency [3] | Potency [4] | Potency [5] | Potency [6]

[O-][n+]1c2ccccc2[n+]([O-])c2cc(O)ccc21
inactive: Potency [2] | Potency [3] | Potency [4] | Potency [5] | Potency [6]
active: Potency [1] 37.9 µM

C=CCOc1ccc(C2N3CC4(CC)CN2CC(CC)(C3)C4=O)cc1 (stereo not drawn)
inactive: Potency [1] | Potency [2] | activation [3] 6.19% [at 17.1 µM, percent relative to cAMP agonist control] | Potency [4] | activity change, negative = inhibition [5] -3.19% [at 30.8 µM] | activation [6] 36.6% [at 30.8 µM]

O=C(Nc1nc2ccc(Cl)cc2s1)C1CCCO1 (stereo not drawn)
inactive: Potency [1] | Potency [2] | activation [3] 6.17% [at 17.1 µM, percent relative to cAMP agonist control] | Potency [4] | activity change, negative = inhibition [5] 0.458% [at 30.8 µM] | activation [6] 15.7% [at 30.8 µM]
